In the library only some 0.97% were active in any assay of this set; here they are far more common.
AGP1 TOR yeast = modulators of AGP1-GFP expression in yeast TOR pathway, primary screen, cell-based, multiplex flow cytometry, S. cerevisiae, MLPCN library. 3 h; GFP as percent of DMSO wells. GFP response vs DMSO, % at 10 µM. hit rate 0.02% among 320,000. AID 2066, 2009;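 active = GFP response relative to DMSO above a set limit, near screen average plus 3 SD, cut at about 150% in these data; inconclusive = fewer than 70 cells counted for the yeast strain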;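 note: median GFP channel fluorescence of the gated AGP1 strain per well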
CIT2 TOR yeast = modulators of CIT2-GFP expression in yeast, primary screen, S. cerevisiae, GFP fusion, multiplex flow cytometry, MLPCN library | S. cerevisiae CIT2-GFP strain, 3 h; 100 means same as DMSO wells | GFP response vs DMSO, % at 10 µM | hit rate 0.065% among 320,000;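 active = GFP response relative to DMSO above a set limit, near the screen mean plus 3 SD, cut at about 150% in these data; inconclusive = Fewer than 70 cells measured for a yeast strain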;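 note: ratio of well median GFP fluorescence to mean of DMSO wells on the plate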
JMJD2C inh = inhibitors of GASC-1 histone demethylase, primary screen, biochemical, fluorescence, DELFIA europium; hit rate 0.069% among 330,000; AID 2099, 2009; GST-JMJD2C(1-420) H3K9me3 demethylation; inhibition, % at 2.35 µM;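 active = more than half of a compound's replicate wells show inhibition beyond 50%, single wells judged on their own value; inconclusive = some, but no more than half, of replicates pass 50% inhibition; inactive = no replicate passes 50% inhibition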;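 note: signal counts dimethyl H3K9 product captured on neutravidin plate; 0% = median of DMSO wells and 100% = 0.3 times that DMSO median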
Target sequence (Q9H3R0 1-420 limits assumed): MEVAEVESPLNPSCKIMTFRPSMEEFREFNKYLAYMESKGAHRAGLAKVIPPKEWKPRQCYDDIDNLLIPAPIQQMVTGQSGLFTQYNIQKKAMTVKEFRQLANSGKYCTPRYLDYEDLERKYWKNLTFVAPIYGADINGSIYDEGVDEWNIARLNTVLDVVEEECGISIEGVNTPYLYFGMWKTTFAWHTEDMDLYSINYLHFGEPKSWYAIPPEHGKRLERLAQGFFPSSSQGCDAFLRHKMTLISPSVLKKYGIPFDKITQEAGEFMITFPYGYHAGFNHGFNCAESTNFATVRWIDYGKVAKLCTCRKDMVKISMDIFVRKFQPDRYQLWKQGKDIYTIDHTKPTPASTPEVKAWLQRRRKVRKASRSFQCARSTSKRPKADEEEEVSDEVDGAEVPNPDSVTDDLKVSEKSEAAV
MEP2 TOR yeast = modulators of MEP2-GFP levels in yeast, primary screen, S. cerevisiae, multiplex flow cytometry, MLPCN library | hit rate 0.51% among 330,000 | S. cerevisiae MEP2-GFP strain, 3 h; 100% = DMSO control level | GFP response vs DMSO, % at 10 µM | AID 2016, 2009;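 active = GFP response versus DMSO above a set limit, roughly screen mean plus 3 SD, cut at about 180% in these data; inconclusive = fewer than 70 cells counted for a yeast strain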;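 note: median GFP fluorescence of the barcode-gated MEP2-GFP cells per well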
RPL19A TOR yeast = RPL19A-GFP expression modulators in yeast, primary screen, cell-based, S. cerevisiae, multiplex flow cytometry, MLPCN; S. cerevisiae RPL19A-GFP strain, 3 h; hits give low values; percent response vs DMSO, % at 10 µM; hit rate 0.3% among 330,000; AID 2025, 2009;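 active = percent response vs DMSO below 50%; inconclusive = fewer than 70 events counted for the yeast strain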;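 note: median channel GFP fluorescence of the barcoded RPL19A-GFP strain; ratio of sample median GFP to plate DMSO average so 100% = DMSO; lower means less RPL19A-GFP as with rapamycin TOR inhibition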
LAP4 TOR yeast = modulators of LAP4-GFP expression in yeast, primary screen, S. cerevisiae, multiplex flow cytometry, MLPCN library; 3 h; median GFP as percent of DMSO wells; GFP response vs DMSO, % at 10 µM; hit rate 0.34% among 320,000; AID 2023, 2009;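 active = GFP response vs DMSO above a set limit, about the screen mean plus 3 SD, cut at about 150% in these data; inconclusive = under 70 cell events counted for the yeast strain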
An asterisk follows results filed as active; ? = inconclusive; . = not tested or not shown; + = active, no number; [ ] = another dose, or the depositor's remark.

SMILES | AGP1 TOR yeast | CIT2 TOR yeast | JMJD2C inh | MEP2 TOR yeast | RPL19A TOR yeast | LAP4 TOR yeast
O=C(COc1ccc(Br)cc1)Nc1ccc([N+](=O)[O-])cn1 | . | ? | 1 | 250*[may fluoresce violet] | 60 | 97
S=C(Nc1ccc(-c2nc3ccccc3[nH]2)cc1)Nc1cccnc1 | 95 | 100 | 9 | 98 | 101 | 97
COc1ccc([C@H]2CC(=O)C=C(c3ccc4ncccc4c3)C2)cc1 | 71 | 84 | -2 | 91 | 95 | 123
COc1ccc(CNC2CCCCC2C)c(OC)c1 (centres undefined) | 32 | ? | 15 | 148 | 45*[may fluoresce violet] | 91
O=C(COc1ccc2ccc(=O)oc2c1)Nc1ccc(CN2CCOCC2)cc1 | ? | ? | -7 | 174 | 15*[may fluoresce violet] | 81
Cc1ccc(Sc2ccc(C(=O)N3CCOCC3)cc2[N+](=O)[O-])cc1 | 100 | 100 | 9 | 102 | 101 | 97
CCOC(=O)CNc1nc(C#N)nc(N2CCOCC2)n1 | ? | ? | -40 | 192*[may fluoresce violet] | 45*[may fluoresce violet] | 89
Cc1ccc(/C=C2\SC(=S)N(CCC(=O)NNC(=O)c3ccc(O)cc3)C2=O)cc1 | 110 | 101 | -3 | 106 | 103 | 102
O=C(NCCO)Nc1ccc2nc(-c3ccco3)c(-c3ccco3)nc2c1 | ? | ? | 3 | ? | 13*[may fluoresce violet] | ?
Cc1csc(N)n1 | 77 | 78 | -2 | 89 | ? | 420*[may fluoresce red]
COCCn1c(SCC(=O)Nc2ccccc2)nnc1-c1ccoc1C | ? | ? | -18 | 234*[may fluoresce violet] | 54 | 74
Cc1onc(-c2c(Cl)cccc2Cl)c1NC(=O)NNc1c(Cl)cncc1Cl | 142 | 123 | -7 | 205* | 90 | 131
Cc1cccc(-n2nnc(C(=O)NCc3ccco3)c2N)c1 | ? | ? | -10 | ? | 18*[may fluoresce violet] | ?
O=c1oc(-c2ccccc2)nc2sc3c(c12)CCCC3 | ? | ? | 14 | ? | 18*[may fluoresce violet] | ?
O=[N+]([O-])c1cc(CN2CCCC2)c2cccnc2c1O | 94 | 88 | 8 | 97 | 89 | 99
COC(=O)C1CCN(c2ccc([N+](=O)[O-])cc2)CC1 | 97 | 96 | 10 | 95 | 94 | 102
O=C(CCC(F)(F)F)N1CCC(CO)(CCc2ccccc2)CC1 | 152* | 99 | -6 | 103 | 102 | 89
COC(=O)C1=C(C)N(CCc2cc(OC)c(OC)c(OC)c2)C(=O)N[C@H]1c1cccs1 | 92 | 107 | 56* | 95 | 101 | 129
Cc1c2ccccc2nc2c(F)c(N(C)C)c(F)c(F)c12 | 93 | 96 | -5 | 88 | 100 | 96
O=C(NCc1ccccc1)c1cc[n+](CC(=O)c2cccs2)cc1 | 106 | 93 | 7 | 97 | 97 | 101
O=C(CCNS(=O)(=O)c1ccc(Cl)cc1)NCc1cccnc1 | ? | ? | -5 | 252*[may fluoresce violet] | 29*[may fluoresce violet] | 118
COC(=O)c1cc(C(=O)Nc2cccc(C)n2)cc([N+](=O)[O-])c1 | . | ? | -6 | 225*[may fluoresce violet] | 50 | 86
Cc1cc(C)c2c(N=NN3CCOCC3)[nH]nc2n1 | 123 | 151* | 17 | 111 | 97 | 109
Cc1ccc(C(=O)N/C(=C\c2cn(C)c3ccccc23)C(=O)NCCCN2CCOCC2)cc1 | ? | ? | -20 | 260*[may fluoresce violet] | 40*[may fluoresce violet] | 46
CCC(=O)Nc1nnc(S(=O)(=O)N(CC)c2cc(C)cc(C)c2)s1 | 111 | 102 | 4 | 111 | 116 | 101
SMILES | AGP1 TOR yeast | CIT2 TOR yeast | JMJD2C inh | MEP2 TOR yeast | RPL19A TOR yeast | LAP4 TOR yeast
O=C1CC(NS(=O)(=O)c2cccnc2)CN1c1ccc(Cl)cc1 (centres undefined) | 111 | 94 | -26 | 96 | 100 | 115
CN1CCN(C(CNS(=O)(=O)c2ccc([N+](=O)[O-])cc2)c2ccc(F)cc2)CC1 (centres undefined) | 115 | 101 | -28 | 100 | 100 | 115
O=C(NCCc1ccc(F)cc1)c1ccncc1 | 104 | 99 | 11 | 100 | 100 | 94
O=C1C=C(c2cccc(Br)c2)C[C@@H](c2ccc3c(c2)OCO3)C1 | 64 | 96 | 7 | 94 | 100 | 93
COc1ccc(N(Cc2ccccc2)S(=O)(=O)c2cc(C(=O)O)ccc2Cl)cc1 | 95 | 93 | 5 | 106 | 99 | 100
CCc1nc(CN(C)C(=O)C2CCC(=O)N(CCc3cccc(F)c3)C2)no1 (centres undefined) | 95 | 94 | -5 | 93 | 95 | 92
COc1ccc(CCNC(=S)N2CCC(C(N)=O)CC2)cc1 | 115 | 104 | -5 | 105 | 103 | 101
NC1=NC(=O)/C(=C\c2ccsc2)S1 | 95 | 102 | -2 | 99 | 100 | 90
Cc1ccc([N+](=O)[O-])cc1NCC(=O)NN | 20 | ? | 26 | 188*[may fluoresce violet] | 60 | 95
CCOC(=O)CNc1nc(Cl)nc(N2CCCCC2)n1 | 103 | 91 | -2 | 91 | 91 | 107
COc1cccc(/C=N/NC(=O)c2ccoc2C)c1 | ? | ? | 17 | 322*[may fluoresce violet] | 62 | 104
Cc1nn(C)c(C(=O)Sc2ccccc2)c1[N+](=O)[O-] | 110 | 96 | 6 | 99 | 101 | 129
CC1CCN(C(=O)c2[nH]cnc2C(=O)Nc2ccon2)CC1 | 97 | 95 | 1 | 98 | 95 | 93
CN(C)CCCN(C(=O)C1COc2ccccc2O1)c1nc2cc3c(cc2s1)OCO3 (centres undefined) | 97 | 91 | 0 | 94 | 95 | 95
C#CCOCCOCCOCCNc1nc(N2CCN(C(=O)CCCCCCCCCCNC(=O)[C@H](CCCCN)n3cc(C[C@@H](C)CC)nn3)CC2)nc(N2CCN(C(=O)CCCCCCCCCCNC(=O)[C@H](CCCCN)n3cc(C[C@@H](C)CC)nn3)CC2)n1 | 92 | 87 | -14 | 105 | 69 | 216*
COc1cc(C(=O)ON=C2C3CC4CC(C3)CC2C4)cc(OC)c1OC | 52 | 180* | 8 | 107 | 91 | 155*
Cc1ccc(/C=C2\SC(=S)N(CCC(=O)NNC(=O)c3cccc(O)c3)C2=O)cc1 | 14 | ? | -4 | 151 | 21*[may fluoresce violet] | 79
COc1ccc(NC(=O)CN(C)S(=O)(=O)c2cnc[nH]2)cc1OC | ? | ? | 7 | 121 | 25*[may fluoresce violet] | 77
Cc1ccc(Cn2c(=N)c(C(=O)NCc3ccco3)cc3c(=O)n4ccccc4nc32)cc1 | 19 | 102 | -47 | 155 | 71 | 97

From PubChem BioAssay
